Inconclusive results are not listed. Calls of active or inactive are those of the source. The call rests on the fitted dose curve; in most records, active means well fitted cell-killing curve with a large enough effect; inconclusive means small, poorly fitted or top-dose-only effect; inactive means flat fitted curve, though single readings scatter.
test: Identifying Small Molecule Inhibitors of Pancreatic Cancer Stem Cells (SN12C, Adherent) (AID 1259358); details: viability/growth inhibition; series mostly up to 46.1 µM;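 further: cell survival measured after 48 h of compound exposure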
Excerpt: Progenitor-like cancer cells, often referred to as cancer stem cells (CSC), are believed to be the drivers of therapeutic resistance and rapid recurrence. CSCs are postulated to reside in specific niches characterized by low oxygen tension, limited nutrient supply, and high redox load. Selectively targeting CSC, alone or in combination with cytotoxic agents, as a means to produce durable remissions is an appealing concept. Modeling these cells in in vitro setting is an important step in finding new therapies and/or targets. Multiple reports highlight that forcing cells in culture into 3-dimensionaly architectures (spheroids) re-establishes key progenitor-like transcriptional signatures. Pancreatic cancer is among the diseases with the most dismal outlook which is driven, largely, by recurance following front-line therapies. […] In hopes of deriving new insight into the targeting of these pancreatic CSCs we examined three established pancreatic cancer cell lines in cytotoxicity assays versus a collection of approved and investigational drugs. Importantly, we screened these lines as traditional monolayer (2D) and spheroid (3D) formats to gain an appreciation of agents with differential activity.
Multicellular tumor spheroids from Panc1, MiaPaCa-2, and the primary low-passage tissue culture line SB.06 were seeded in stem cell media (SCM) in nonadherent 6-well plates coated with hydrogel (Corning Life Sciences, Chelmsford, Mass) and pancreatic spheres generated for 14 days before screening. Cells were seeded into 1536-well solid-bottom white tissue culture treated Greiner Bio One Plates (789173-F) using a MultiDrop Combi (Thermofisher Scientific) dispenser and a small sterile cassette. One column was media alone to be used as a :"no cells" control. The plates were then covered with sterilized stainless steel gasketed lids from Kalypsys. After allowing cells to attach for 4 hours, 23 nL of test compound or control (negative control DMSO and positive control 9.2 uM Bortezomib-final) were added from a 1536-well polypropylene compound source plate to each well using a 1536 head pin tool from Kalypsys. Cells were then incubated for 48 hours at 37C, 95% relative humidity and 5% CO2. After 48 hours, plates were removed from the incubator and 3 uL of CellTiter-Glo (Promega) was added using an Aurora Flying Reagent Dispenser Bioraptor. Plates were incubated at room temperature for 10 minutes prior to reading the luminescence on the Viewlux (PerkinElmer). The relative luciferase units are used to calculate the percent activity using the activity of DMSO in the cells and no cells columns for normalization of no inhibition and full inhibition respectively.
Potency means the concentration at half of the fitted maximal effect.

SMILES	Potency
CCCCN1CCC(CNC(=O)c2c3n(c4ccccc24)CCCO3)CC1	inactive
CC(NCc1ccc2c(c1)nc(NC(=O)c1ccc(-c3cn[nH]c3)s1)n2CC(C)(C)O)C(C)(C)C (stereo not given)	0.296 µM (active)
COc1ccc(OC)c(-c2nnc3ccc(-c4ccc(OC)c(O[C@@H]5CCOC5)c4)nn23)c1	20.9 µM (active)
CN1CCC(CNc2ccc3ncc(-c4cccc(OC(F)(F)F)c4)n3n2)CC1	20.9 µM (active)
NC(=O)Nc1cc(-c2cccc(F)c2)sc1C(=O)N[C@H]1CCCNC1	8.33 µM (active)
C[C@]1(CO)CN(c2cc(C(=O)Nc3ccc4c(c3)-c3c(c(C(N)=O)nn3-c3ccc(F)cc3)CC4)c(Cl)cn2)C[C@@]1(C)CO	16.6 µM (active)
CC(C)c1ccccc1Cc1cc(C(=O)Nc2ccc(S(=O)(=O)c3ccccc3C(C)(C)C)cc2)c(O)c(O)c1O	inactive
Cc1[nH]c2ccccc2c1CCNCc1ccc(C=CC(=O)NO)cc1	0.235 µM (active)
Cc1nc2cnc3ccc(C#Cc4cccnc4)cc3c2n1-c1ccc(C(C)(C)C#N)cc1	1.18 µM (active)
CS(=O)(=O)N1CCN(Cc2cc3nc(-c4cccc5[nH]ncc45)nc(N4CCOCC4)c3s2)CC1	0.296 µM (active)
Cc1cnc(-c2cnc(NCCNc3ccc(C#N)cn3)nc2-c2ccc(Cl)cc2Cl)[nH]1	inactive
Cc1cn2c(-c3cn[nH]c3)cnc2c(Nc2ccc(C(=O)N3CCNCC3)cc2F)n1	20.9 µM (active)
CC(C)(O)CCc1ccc(OCc2cc(-c3cccc(OC(F)F)c3)c3ncccc3c2)cc1	inactive
C#Cc1cccc(Nc2ncnc3cc(OC)c(OCCCCCCC(=O)NO)cc23)c1	14.8 µM (active)
CC(=O)SC[C@@H](C)C(=O)N1CCC[C@H]1C(=O)N[C@@H](Cc1ccccc1)C(=O)O	inactive
C=CC(=O)Nc1cc2c(Nc3ccc(F)c(Cl)c3)ncnc2cc1OCCCN1CCOCC1	23.5 µM (active)
C1Cc2[nH]nc(-c3nn[nH]n3)c2C1	inactive
COc1cc(C(C)C)c2c(c1)S(=O)(=O)N(COc1cc(=O)n3cccc(OCCN4CCCCC4)c3n1)C2=O	inactive
CC(=O)OCCN1C(=O)c2c(C)nc3ccc(S(=O)(=O)N4CCOCC4)cc3c2C1=O	inactive
COC(=O)c1ccc2c(C(=Nc3ccc(N(C)C(=O)CN4CCN(C)CC4)cc3)c3ccccc3)c(O)[nH]c2c1	18.7 µM (active)

SMILES	Potency
COc1cc2ncn(-c3cc(OCc4ccccc4C(F)(F)F)c(C(N)=O)s3)c2cc1OC	1.05 µM (active)
C[C@@H]1CN(CC(=O)Nc2ccc3c(c2)Cc2cccc(-c4cc(=O)cc(N5CCOCC5)o4)c2S3)C[C@H](C)O1	inactive
CC(C)[C@H](C(=O)Nc1ccc(C(=O)NO)cc1)c1ccccc1	3.72 µM (active)
Nc1nc(-c2nn(Cc3ccccc3F)c3ncccc23)nc(N)c1N1CCOCC1	inactive
C1=CCOCc2cc(ccc2OCCN2CCCC2)Nc2nccc(n2)-c2cccc(c2)OCC1	5.26 µM (active)
CCCCc1nc2cc(C=CC(=O)NO)ccc2n1CCN(CC)CC	2.96 µM (active)
CC(C)(C)c1cc(NC(=O)Nc2ccc(-c3cn4c(n3)sc3cc(OCCN5CCOCC5)ccc34)cc2)no1	inactive
COCCn1c2c([n+](Cc3cnccn3)c1C)C(=O)c1ccccc1C2=O	0.0264 µM (active)
CC(C)=CCCC(C)=CCCC(C)=CCSc1ccccc1C(=O)O	inactive
CCN1CCN(Cc2ccc(-c3cc4c(N[C@H](C)c5ccccc5)ncnc4[nH]3)cc2)CC1	23.5 µM (active)
CCCCCN(CCC12CC3CC(CC(C3)C1)C2)C(=O)NCCCc1ccncc1	inactive
Nc1ccccc1NC(=O)c1ccc(CNC(=O)OCc2cccnc2)cc1	inactive
Fc1cc(-c2cccc3ncc(-c4cnn(C5CCNCC5)c4)nc23)cc(F)c1CN1CCOCC1	23.5 µM (active)
NC(=O)c1c(OCc2c(F)cc(Br)cc2F)nsc1NC(=O)NCCCCN1CCCC1	5.26 µM (active)
Cn1c(=O)n(-c2ccc(C(C)(C)C#N)cc2)c2c3cc(-c4cnc5ccccc5c4)ccc3ncc21	0.0743 µM (active)
c1ccc2c(CCNc3ccc(Nc4ccncc4)cc3)c[nH]c2c1	18.7 µM (active)
CC=C1NC(=O)[C@H]2CSSCCC=C[C@H](CC(=O)N[C@H](C(C)C)C(=O)N2)OC(=O)[C@H](C(C)C)NC1=O	0.0053 µM (active)
COc1cc2c(Oc3ccc(-c4cnc(Nc5ccc(F)cc5)n(C)c4=O)cc3F)ccnc2cc1OCCCN1CCOCC1	5.9 µM (active)
CCOc1cc2ncc(C#N)c(Nc3ccc(F)c(Cl)c3)c2cc1NC(=O)C=CCN(C)C	0.209 µM (active)
O=C(C=Cc1cccnc1)NCCCCC1CCN(C(=O)c2ccccc2)CC1	inactive
